Most compounds without a hit are left out; they make up all but 4.5% or so of the library.
TPT1 inh: inhibitors of Candida albicans tRNA 2'-phosphotransferase TPT1; recombinant caTPT1, FP RNA substrate dephosphorylation; inhibition, % at 5 µM; 300,000 tested, 0.81% active; AID 1962;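 active = inhibition above the mean of all tested compounds plus 3 SD, set per screening campaign, cut at about 24% in these data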;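 note: plate controls were DMSO alone for no effect and ferristatin control at 100 nM for full effect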
Rpn11 inh: blocks the human proteasome subunit Rpn11; O00487; human 26S proteasome, Ub4-pepOG fluorescence polarization; 20S core pre-blocked with epoxomicin; inhibition, % at 20 µM; 360,000 tested, 0.59% active; AID 588493;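 active = inhibition at 20 µM, scaled to each plate's controls, above about 33%, limit read from the data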
Target sequence (O00487 whole entry, looked up): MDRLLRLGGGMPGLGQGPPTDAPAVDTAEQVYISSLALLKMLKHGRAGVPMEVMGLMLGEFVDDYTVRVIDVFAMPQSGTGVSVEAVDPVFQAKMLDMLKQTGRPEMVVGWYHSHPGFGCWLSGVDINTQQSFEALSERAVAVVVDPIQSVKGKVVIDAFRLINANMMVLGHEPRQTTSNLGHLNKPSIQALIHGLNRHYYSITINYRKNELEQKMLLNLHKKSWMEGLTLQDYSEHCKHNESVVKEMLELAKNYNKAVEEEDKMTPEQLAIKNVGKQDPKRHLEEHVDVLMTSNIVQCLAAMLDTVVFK
EBNA-1 inhibitor: blocks EBNA-1 binding to DNA; EBNA-1 DNA binding, fluorescence polarization; inhibition, % at 14.8 µM; 300,000 tested, 0.34% active; AID 1950; in the data active = inhibition above about 28%
dFosB activator: mouse delta FosB homodimer activation | P13346 | AID 493131 | activation, % at 25 µM | purified delta FosB, TAMRA-CDK5 oligo fluorescence polarization; percent of positive-control signal above neutral wells | 340,000 tested, 0.99% active;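 active = mean activation above about 17%, with every replicate also reaching it, limit read from the data, passing the limit was not always enough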
Target sequence (P13346 whole entry, looked up): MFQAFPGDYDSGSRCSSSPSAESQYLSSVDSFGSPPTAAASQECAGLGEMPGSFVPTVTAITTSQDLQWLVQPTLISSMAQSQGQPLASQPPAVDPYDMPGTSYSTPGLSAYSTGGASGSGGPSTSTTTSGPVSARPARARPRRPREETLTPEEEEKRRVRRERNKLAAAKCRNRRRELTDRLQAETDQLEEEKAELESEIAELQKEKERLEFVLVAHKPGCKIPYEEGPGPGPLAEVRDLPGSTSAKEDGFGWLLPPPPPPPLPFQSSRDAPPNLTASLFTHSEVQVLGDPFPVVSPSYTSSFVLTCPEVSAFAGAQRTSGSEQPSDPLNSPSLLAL
ZTA DNA inh: ZTA (EBV) inhibition in EBNA-1 counter-screen. P03206. ZTA-DNA binding, fluorescence polarization. inhibition, % at 11 µM. 320,000 tested, 0.15% active. AID 2234; in the data active = inhibition above about 33%
GRIN3A LBD mod: modulates the human NR3A ligand-binding domain; NR3A LBD differential scanning fluorimetry, Tm shift; 0% = protein alone, 100% = glycine-bound protein; Tm shift relative to glycine control, % at 25 µM; 340,000 tested, 2.5% active;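 active = melting temperature shift of at least 10% of the positive control shift, at one fixed dose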
An asterisk follows results filed as active; ? = inconclusive; / = no result given.

SMILES | TPT1 inh | Rpn11 inh | EBNA-1 inhibitor | dFosB activator | ZTA DNA inh | GRIN3A LBD mod
O=C(Nc1cccc(O)c1)c1ccc(NC(=O)c2cccs2)cc1 | -5.1 | -8.3 | 2.6 | -0.5 | 9.5 | 36.5*
CCN(CC)c1ccc(C=Nc2ccc(C)cc2)c(O)c1 | 1.7 | 7.7 | 9.3 | -0.9 | -3.0 | 13.1*
CCCCCCn1c(=O)c(Cc2ccccc2)c(O)c2ccccc21 | -1.0 | -4.3 | 9.7 | -1.2 | -6.3 | -6.8
CCCC(=O)Nc1nc2ccc(NC(=O)c3ccc(Br)o3)cc2s1 | -3.8 | 4.3 | 10.6 | -4.9 | 6.5 | 17.8*
O=C(COC(=O)c1ccc(S(=O)(=O)N2CCCCC2)cc1)NC1CCCCC1 | / | 1.5 | / | / | / | /
CC(C)C[C@H]1CNC(=S)N1C[C@H]1CCCN1C[C@H](CC(C)C)N1C[C@H](Cc2ccc(O)cc2)N(CC2CCCCCC2)C1=S | / | 4.3 | / | / | / | /
CCCC1S/C(=N/N=C/c2ccc(OC)cc2)N(Cc2ccccc2)C1=O (stereo not given) | -4.7 | 0.6 | 8.4 | -8.2 | 9.6 | 10.2*
O=[N+]([O-])c1cccc(N/N=C/c2cccc3ccccc23)c1 | -0.2 | 7.1 | 5.4 | 0.2 | -13.3 | 24.5*
Cc1sc2nc(C(C)C)nc(SCC(=O)NC3CC3)c2c1C | -2.4 | -3.9 | 129.2* | 6.4 | 69.3* | -1.7
CC(C)(C)N1C(=O)[C@H]2[C@@H](c3ccc(Br)cc3)N3C(=O)N(c4ccccc4)C(=O)[C@@]3(Cc3ccccc3)[C@H]2C1=O | 0.2 | -0.1 | 8.2 | 9.6 | 4.5 | -6.1
CCCOc1ccc(-c2c(C(=O)N/N=C/c3ccc(OCC)cc3)nnn2-c2nonc2N)cc1 | -1.0 | -1.9 | 14.1 | 1.3 | 0.0 | 5.4
Cc1noc(NS(=O)(=O)c2ccc(NC(=O)c3ccc(N4C(=O)c5ccccc5C4=O)cc3)cc2)c1C | 1.7 | 1.1 | -11.6 | -4.2 | 5.0 | -12.9
O=C(Nc1cccc(-c2nc3ccccc3[nH]2)c1)c1ccco1 | 0.7 | -5.3 | -14.2 | -25.4 | -0.2 | 6.8
NS(=O)(=O)c1ccc(NC(=O)COC(=O)c2cnc(Cl)c(Cl)c2)cc1 | 1.1 | 4.5 | -21.6 | -4.8 | -6.3 | -3.0
C=CCSc1nnc(NC(=O)CCN2C(=O)C3CC=CCC3C2=O)s1 (stereo not given) | / | 2.9 | / | -0.8 | 5.1 | -2.4
COc1cc(/C=N/N=C(N)N)ccc1OCc1ccc(Cl)cc1 | -0.6 | 9.8 | -11.7 | 58.8* | -3.1 | -6.8
COc1cccc(/C=N/NC(=O)c2nnn(-c3nonc3N)c2C(C)C)c1 | -4.1 | -4.7 | -5.6 | -14.1 | -14.5 | 25.5*
Cc1cc(F)ccc1S(=O)(=O)Nc1ccccc1C(=O)Nc1ccccc1-c1nc2ccccc2[nH]1 | 1.2 | 4.2 | -4.2 | 10.4 | 8.0 | 18.3*
COc1ccc(Cc2nnc(NC(=O)c3cc(OC)c(OC)c(OC)c3)s2)cc1 | 2.2 | 2.0 | -18.2 | -33.5 | -10.6 | 3.8
COc1cc(C(=O)Nc2sc(C)c(C)c2C(=O)O)cc(OC)c1OC | 1.3 | 3.6 | -1.5 | -5.9 | 0.8 | 15.5*
COCc1nnc(NC(=O)CCN2C(=O)c3ccccc3C2=O)s1 | 3.4 | 3.8 | -10.3 | 2.8 | -0.5 | 0.9
Cc1cccc(N2CCN(C(=O)CSc3nnnn3C3CC3)CC2)c1C | / | -4.7 | / | -4.6 | -8.4 | 0.3
CC(=O)Nc1ccc(S(=O)(=O)Nc2cc(C)c(-n3nc4ccccc4n3)cc2O)cc1 | 4.0 | -9.3 | 17.3 | -2.4 | 14.0 | 10.3*
CCN(CC)Cc1ccc(OC)c(Cl)c1 | 1.5 | 1.3 | 6.8 | / | 7.4 | 13.9*
Cc1c(C(=O)N/N=C/c2cccnc2)sc(N)c1C#N | / | 0.2 | / | 3.4 | / | -3.0
SMILES | TPT1 inh | Rpn11 inh | EBNA-1 inhibitor | dFosB activator | ZTA DNA inh | GRIN3A LBD mod
CCOCC(=O)Nc1nc2ccc(S(C)(=O)=O)cc2s1 | -2.3 | 0.2 | 3.9 | -1.0 | -10.5 | 0.0
Nc1cccc(Oc2c(F)c(F)c(Oc3cccc(N)c3)c(F)c2F)c1 | -1.6 | 2.4 | -8.0 | -5.9 | -6.1 | 22.8*
O=C(Nc1ccc2oc(-c3ccccc3)nc2c1)c1cccs1 | -3.5 | 4.1 | 17.1 | 0.5 | -2.9 | 10.7*
COc1ccc(OC2C(=O)N(CCc3ccc(OC)c(OC)c3)C2c2ccc3c(c2)OCO3)cc1 (stereo not given) | -1.9 | 0.2 | 2.3 | -11.9 | 6.4 | 3.6
COc1ccc(-c2cc(-c3ccccc3)c(C#N)c(S(C)=O)n2)cc1 (stereo not given) | 1.5 | 2.1 | 1.6 | -16.5 | 5.9 | 0.1
COc1cc2c(cc1OC)C1(CCCC1)C(N)=C2C#N | -8.3 | 1.2 | -0.5 | 3.9 | -3.4 | 10.8*
O=C(C1=COCCO1)N(Cc1nnc(-c2ccccc2Cl)o1)C1CC1 | / | 2.9 | / | -1.2 | -15.0 | 0.4
O=c1[nH]c(-c2ccc(O)cc2)nc2scc(-c3cccs3)c12 | 0.5 | 4.1 | -6.0 | 0.4 | -2.8 | 18.8*
Cc1ccc(S(=O)(=O)c2nc(NN(C)C)sc2Cl)cc1 | -0.4 | -7.0 | -3.0 | -12.1 | -24.4 | -0.3
Cc1c(NC(=O)c2cccnc2C(=O)O)cccc1C(=O)O | -2.0 | 1.1 | -2.0 | -4.9 | -0.3 | -0.2
Cc1ccc(/C=N/NC(=O)c2nnn(-c3nonc3N)c2CSc2ccc(Cl)cc2)o1 | -2.5 | -4.9 | -21.2 | ? | -10.8 | 21.0*
C=CCOc1ccc(/C=C/C(=O)OCC(=O)N2CCN(S(=O)(=O)c3ccc(C)cc3C)CC2)cc1 | / | 0.8 | / | 5.2 | / | 18.8*
CCNC(=S)NNC(=O)c1ccncc1 | 0.3 | 2.9 | -9.3 | -10.3 | 2.1 | -2.1
Fc1cc(Br)ccc1NC(=S)Nc1ccccc1 | -4.9 | 7.3 | -6.7 | -3.6 | 12.0 | -1.2
CCOc1ccc(-n2c(=O)c3c(C)c(C)sc3n(CC(=O)NCc3ccco3)c2=O)cc1 | -2.8 | 6.4 | 12.2 | 7.6 | -13.0 | 0.9
COCCNC(=O)CN1C(=O)NC2(CCCc3ccccc32)C1=O (stereo not given) | -2.4 | 0.7 | -0.9 | 2.4 | -1.8 | -0.4
COc1ccc(Br)cc1/C=C/C(=O)Nc1ccc(C)cc1 | -4.3 | -1.6 | -6.6 | -6.4 | 2.8 | 19.9*
C/C(=N\Nc1ccc([N+](=O)[O-])cc1)c1cccc(N)c1 | 13.2 | 24.1 | -2.9 | 0.4 | 0.6 | 29.1*
Cc1c(O)ccc(/C=N/Nc2nc(-c3cccnc3)nc3ccccc23)c1O | 8.3 | 21.5 | 0.7 | -20.4 | 8.3 | 28.8*
CCOC(=O)c1sc(NC(=O)Nc2cccc(Cl)c2)cc1C | -1.2 | -7.4 | 6.5 | 3.8 | 7.6 | 23.5*
COc1cccc(-c2csc(N3CCN(C(=S)Nc4ccccc4)CC3)n2)c1 | 0.7 | -0.7 | 16.3 | 0.9 | 7.7 | 3.8
Cc1noc(/C=C/N(C)C)c1S(=O)(=O)N1CCCC(C(=O)NC2CCCCC2)C1 (stereo not given) | 13.0 | 3.8 | -12.9 | 4.7 | -4.9 | -2.5
CCOc1ccc2nc(N/C(N)=N/C(=S)Nc3ccc(C)c(C)c3)nc(C)c2c1 | 0.6 | 1.8 | 6.0 | -6.7 | 3.4 | 20.1*

Assay outcomes as filed in PubChem.
